Data taken from PubChem BioAssay AID1117319 (Southern Research Institute, 2015).
“And” between values parts separate entries of the source, which are not always exact repeats. Equal entries are not always repeated. The whole screen tested about 260,000 compounds, of which about 1,500 (0.58%) were called active. Not shown: some 5% with an inconclusive outcome.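 How the source made its calls: active means inhibition above a set limit at one or more doses, reproduced on every date tested; inconclusive means results disagree between test dates, or hit never tested in dose response; inactive means the rest.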 Only a sample is shown. Entries with a potency or affinity are not part of this list.

These molecules were tested against Virion infectivity factor (Human immunodeficiency virus type 1 group M subtype B (isolate BH10)) + Virion infectivity factor (Human immunodeficiency virus type 1 group M subtype B (isolate BRU/LAI)) + Virion infectivity factor (Human immunodeficiency virus type 1 group M subtype B (isolate PCV12)) + Virion infectivity factor (Human immunodeficiency virus type 1 group M subtype B (isolate HXB2)) + DNA dC->dU-editing enzyme APOBEC-3G (Homo sapiens) (UniProt P69720+P69721+P69722+P69723+Q9HC16) (assay: HIV-1 Vif–A3G interaction blockers – biochemical, TR-FRET, GST-Vif 1-94, biotin-A3G peptide, dose response retest, primary screen (AID 1117319;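 further: Vif residues 1-94 fused to GST binding biotinylated APOBEC3G peptide 110-148; 0% = full assay without inhibitor and 100% = GST in place of GST-Vif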)). Conditions: TR-FRET GST-Vif / biotin-A3G peptide binding; stronger effect = higher value.

inhibition, inactive:
N#C/C(=C\c1ccc(-c2cccc([N+](=O)[O-])c2)o1)C(=O)Nc1nc(-c2cccs2)cs1 3.46%
Cc1cccc(NC(=O)CN(C)S(=O)(=O)c2cccc3cccnc23)c1 2.4%
Cc1cc(C#N)c(C)c(SCc2[nH]nc3c2C(c2ccccc2)C(C#N)=C(N)O3)n1 (configuration not stated) 7.14%
COC(=O)c1ccccc1NC(=O)CN1CCC(C)CC1 26.5%
Cc1c(NC2=C(Cl)C(=O)N(c3ccccc3)C2=O)c(=O)n(-c2ccccc2)n1C 6.24%
COCCN(C(=O)COC(=O)CSc1cc(C)ccc1C)c1c(N)n(Cc2ccccc2)c(=O)[nH]c1=O -5.52%
CC(=O)Nc1ccc2c(c1)OCCO2 -3.04%
CC(=O)Nc1ccc2c(c1)OCCOCCOc1cc(NC(C)=O)ccc1OCCOCCOCCO2 30.1%
COc1ccc(-n2cccc2/C=C/[N+](=O)[O-])cc1 20.8%
O=C(O)c1cccc(-n2cccc2C=C2C(=O)c3ccccc3C2=O)c1 29.9%
CC(C)[C@H](NC(=O)OCc1ccccc1)C(=O)OCC(=O)N1CCN(c2ccc(F)cc2)CC1 -1.08%
CCNc1nc(ON=C(C)C)nc(N(C)C)n1 -7.57%
CCC(C)NC(=O)c1ccc(CSCc2ccccc2Cl)o1 (configuration not stated) 2.45%
COc1ccc(OC)c(Nc2nc(-c3cccs3)cs2)c1 3.68%
COc1ccc(OC)c(Nc2nc(-c3sc(N)nc3C)cs2)c1 7.55%
Cc1ccc(C2/C(=C(\O)c3ccc4c(c3)OCCO4)C(=O)C(=O)N2CC2CCCO2)cc1 (configuration not stated) -0.97%
COc1ccc(/C(C)=N/NC(=O)CNC(=O)c2cccnc2)c(OC)c1 3.46%
COc1ccc(OC)c(NC(=O)NC2CCCCCCC2)c1 -6.56%
COc1ccccc1C(=O)N1CCCC(c2nc(-c3cc(OC)c(OC)c(OC)c3)no2)C1 (configuration not stated) -8.18%
CC1=C(C(=O)Nc2ccccc2)C(c2ccc(C)o2)n2c(s/c(=C/c3ccccc3)c2=O)=N1 (configuration not stated) 12.7%
COc1ccc(C2C(C(C)=O)=C(C)N=c3s/c(=C\c4ccco4)c(=O)n32)c(OC)c1 (configuration not stated) 31.2%
CCOC(=O)C1=C(C)N=c2s/c(=C/c3ccccc3)c(=O)n2C1c1ccc(OC)c(OC)c1 (configuration not stated) 1.78%
CCOC(=O)C1=C(c2ccccc2)N=c2s/c(=C\c3ccc(O)cc3)c(=O)n2C1c1cccs1 (configuration not stated) -10.4%
CCOC(=O)C1=C(c2ccccc2)N=c2s/c(=C\c3cccc(O)c3)c(=O)n2C1c1cccs1 (configuration not stated) -2.23% and -5.42%
CC1=C(C(=O)Nc2ccccc2C)C(c2ccc(C)o2)n2c(s/c(=C/c3ccccc3)c2=O)=N1 (configuration not stated) 29.2%
COc1cccc(CNC(=O)CSCc2cnn(-c3ccccc3)c2-n2cccc2)c1 2.53% and 7.19%
CC(=O)c1cnc2n(c1=O)CCS2 -2.48%
COc1ccc(C(CC(=O)c2ccc(C)cc2)C(C#N)C#N)cc1OC (configuration not stated) -6.99%
O=C(O)CCCNC(=O)OCc1ccccc1 -2.72%
CC1CCN(S(=O)(=O)c2ccc(S(=O)(=O)NCC3COCCO3)cc2)CC1 (configuration not stated) 8.23%
CCNS(=O)(=O)c1ccc(CCC(=O)O)cc1 -1.11%
CCN(CC)S(=O)(=O)c1ccc(N2CC(C(=O)NCCC3=CCCCC3)CC2=O)cc1 (configuration not stated) -3.38%
Cc1ccc(S(=O)(=O)N2CCN(Cc3ccccn3)CC2)cc1 0.21%
CC(=O)Nc1ccc(S(=O)(=O)N2CCN(c3ccccn3)CC2)cc1 25%
O=C(O)/C(=C\c1cn(-c2ccccc2)nc1-c1cccnc1)NC(=O)c1ccccc1 -1.44%
Cc1cccc(OCc2n[nH]c(=S)n2-c2ccccc2)c1 1.89%
Cc1ccc(OCc2n[nH]c(=S)n2-c2ccccc2)cc1C -3.72%
O=C(CN1CCN(C(=O)c2ccccc2)CC1)Nc1cc(S(=O)(=O)N2CCCC2)ccc1Cl -24.1%
COC(=O)C1=C(C)NC(C)=C(C(=O)OC)C1C(=O)OCc1nc2cc(C(=O)OC)ccc2c(=O)[nH]1 -5.82%
Cc1ccc(-c2nc(N)n(S(=O)(=O)c3ccc(C)cc3)n2)cc1 0.67%
CC(C)C1Nc2ccc(S(N)(=O)=O)cc2C2C=CCC21 (configuration not stated) 30.5%
O=C(C1CC=CCC1)N1CCN(S(=O)(=O)c2ccc(F)cc2)CC1 (configuration not stated) -4.47%
CC(OC(=O)c1n[nH]c2ccccc12)C(=O)NC1CCCCC1C (configuration not stated) 1.37%
CCOC(=O)N1CCN(c2ccc([N+](=O)[O-])cc2)CC1 0.75%
CCOC(=O)N1CCN(c2ccc(Cl)cc2)CC1 -2.77%
CCc1ccccc1NC(=S)N(CCCN(C)C)Cc1cc2cc3c(cc2[nH]c1=O)OCO3 -0.74%
Clc1ccc(Oc2nc(N3CCOCC3)nc(N3CCOCC3)n2)c(C2CCCCC2)c1 -3.78%
O=C(O)c1ccc(N2C(=O)CSC2c2cccc([N+](=O)[O-])c2)cc1 (configuration not stated) -1.67%
CCN(CC(=O)Nc1ccc(NC(C)=O)cc1)C(=O)c1ccc(N2CCC(C)CC2)c([N+](=O)[O-])c1 3.59%
O=C(NC1CC1)c1ccc2c(c1)C1C3CCC(C3)C1C(c1ccccc1)N2 (configuration not stated) 3.47%
O=C(O)c1cccc2c1-c1c(cccc1[N+](=O)[O-])C2 -2.94%
O=C(O)C1CCC(NSc2ccccc2[N+](=O)[O-])CC1 (configuration not stated) -7.35%
CCN(C(=O)c1ccc(Cl)c([N+](=O)[O-])c1)c1ccccc1 3.48%
CC(C)Cc1cc(C(=O)Nc2cc(C(F)(F)F)ccc2Cl)no1 14.1%
C=Cc1ccc(CSc2cc(C)nc3nc(C)nn23)cc1 -4.49%
Cc1ccc(CNc2ccc3c(c2)ncn3C(C)C)cc1 15.2%
CC(C)(C)c1ccc(C(=O)C2CCCN(C(=O)CN3CCCC3=O)C2)cc1 (configuration not stated) -3.41%
Cc1ccc(NC(=O)CCCN2C(=O)C(c3ccccc3)Oc3cccnc32)c(C)c1 (configuration not stated) -3%
COc1ccc(C(=O)N/C(=C\c2ccco2)C(=O)OCc2ccco2)cc1 19.9%
CCCCOc1ccc(C(=O)N/C(=C\c2ccc(OC)cc2)C(=O)OCc2ccco2)cc1 -1.87%
COc1ccc2c(c1)NC(C)(C)C=C2C 32.2%
COc1cc(NC(C)CCCNC(C)C)c2ncccc2c1OC (configuration not stated) 3.4%
COc1cc(NCCCCCCCN)c2ncccc2c1 3.69%
COC(=O)c1cc(NC(=O)COC(=O)CCc2c[nH]c3ccccc23)cc(C(=O)OC)c1 2.64%
O=C1N=C(N2CCOCC2)S/C1=C/c1ccc(-c2ccccc2Cl)o1 7.88%
CC(=O)N1CC(=O)N(Cc2ccccc2)/C(=C/c2ccccc2)C1=O 7.17%
O=C1CC(/C=C/c2ccncc2)=Nc2ccccc2N1 3.89%
O=C1CC(/C=C/c2ccccc2)=Nc2ccccc2N1 4.19%
CC1=C([N+](=O)[O-])C(c2ccc(Cl)cc2)NC(=O)N1C (configuration not stated) 6.98%
FC(F)(F)c1ccc(N2CCN(Cc3ccc4c(c3)OCO4)CC2)nc1 -10.1%
CCOC(=O)C1=C(N)OC2=C(C(=O)CC(C)(C)C2)C1c1ccoc1 (configuration not stated) -2.95%
CC(C)NC(=O)COc1ccc(Cl)cc1Cl -3.29%
Cc1ccc(C(=O)/C=C/Nc2cccc(O)c2)cc1 1.59%
C/C(=C\C(=O)c1ccc(Br)cc1)Nc1cccc(Cl)c1 -2.57%
O=C(Cc1ccccc1)NNC1CC(=O)N(c2ccc(Cl)cc2)C1=O (configuration not stated) 8.41%
Cc1ccnc(SCc2cc(=O)c(OC(=O)c3ccccc3)co2)n1 6.36%
CCN(CC)c1ccc(C(=S)NCc2ccccc2)cc1 7.25%
CCN(CC)c1ccc(NC(=O)Nc2ccccc2)cc1 5.11%
COc1ccccc1NC(=O)C(C)N1C(=O)C2CCCCC2C1=O (configuration not stated) 9.66%
COc1ccc(CCNC(=S)Nc2cc(C)ccc2C)cc1 2.7%
COc1ccc(N=C2NC(=O)/C(=C/C=C/c3ccccc3)S2)cc1 -3.43%
O=C1NC(=Nc2ccc3ccccc3c2)S/C1=C/c1ccco1 -0.8%
Cn1cccc1/C=C1\SC(=Nc2ccc(O)cc2)NC1=O -0.29%
COC(=O)/C=C1\SC(=Nc2ccc(OC)cc2)NC1=O -0.91%
COc1ccc2c(c1OC)C(=O)OC2CC(=O)c1ccc2c(c1)OCO2 (configuration not stated) -2.78%
CCOC(=O)CSc1ccc2nnc(-c3ccncc3)n2n1 3.55%
Cc1ccc(NC(=O)C2CCC2)cc1S(=O)(=O)N1CCCCCC1 0.74%
O=S(=O)(NCC(c1cccnc1)N1CCOCC1)c1ccc(Cl)cc1 (configuration not stated) 1.91%
CC(C)c1ccccc1NC(=O)Cn1c(/C=C/c2ccccc2)nc2ccccc21 2.28%
Cc1cc(N/N=C/c2ccc(N(C)C)cc2)nc(NCc2ccccc2)n1 7.69%
CC(=O)c1ccc(S(=O)(=O)NCc2cccnc2)cc1 0.59%
COc1cc(C(C)=O)ccc1OCC(=O)N1CCCC1c1ccc2c(c1)OCCCO2 (configuration not stated) -2.26%
